PrP 5UTR inh: suppresses PrP 5' UTR mRNA reporter expression; cell-based PrP 5' UTR mRNA reporter, plate reader; inhibition, % (test concentration not listed); 340,000 compounds, 0.35% hits; AID 488862; in the data active = inhibition above about 52%; note: 0 = median of the neutral control wells
Sa RN4220 lethal: S. aureus RN4220 growth inhibition. OD600, 16 h. inhibition, % (test concentration not listed). 330,000 compounds, 0.33% hits; in the data active = inhibition above about 85%;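 note: plate controls were untreated cells for no effect and reference antibiotic for full effect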
PfHsp40 yeast: compounds rescuing yeast from Plasmodium falciparum HSP40 toxicity | S. cerevisiae expressing PfHsp40, growth rescue, ATP luminescence | growth rescue, % at 12.5 µM | 340,000 compounds, 0.68% hits | AID 504582; in the data active = growth rescue above about 28%, passing the limit was not always enough; inconclusive = no clear call, values can overlap the other calls;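 note: yeast W303a lacking pdr1 and pdr3 grown in galactose medium; growth measured after three days at 30 °C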
ugtP null kill: kills S. aureus RN4220 lacking UgtP; growth inhibition, % (test concentration not listed); AID 1259309; S. aureus RN4220 ugtP deletion, OD600 growth, 16 h; 330,000 compounds, 0.54% hits; in the data active = growth inhibition above about 68%;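 note: plate controls were untreated wells for no effect and antibiotic for full effect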
CCHFV vOTU inh: CCHFV vOTU protease inhibition. 370,000 compounds, 0.55% hits. Pep-AMC fluorescence. inhibition, % at 11.5 µM. AID 651958; in the data active = inhibition above about 30%; note: 0% = vehicle wells with enzyme and 100% = no enzyme wells
PrPC surface inh: reduces human prion protein on the cell surface. inhibition, % at 13.8 µM. P04156. 370,000 compounds, 0.43% hits. cell surface PrPC, TR-FRET read-out. AID 720596; in the data active = inhibition above about 24%; note: 0% = median of the test wells and 100% = reference compound wells
* = called active by the depositor; u = inconclusive; x = no result given; ! = not active in a repeat. The list is not random: actives were taken first. Their share in the collection is about 2.1%.

SMILES	PrP 5UTR inh	Sa RN4220 lethal	PfHsp40 yeast	ugtP null kill	CCHFV vOTU inh	PrPC surface inh
S=c1[nH]cc(Oc2ccc(Cl)cc2Cl)c(=S)[nH]1	x	23	x	5	2	22
CCOc1cc(C=NNC(N)=O)cc(Br)c1OCc1ccccc1F	x	3	x	-11	x	x
COc1ccc(C=NNc2ccccc2C(=O)O)cc1	x	9	x	-7	x	x
Cc1nc2ccc(NC(=O)COc3cccc(F)c3)cc2s1	-8	9	242*	-5	-7	-2
NC(=O)C1CC2(CC(c3cccc(NC(=O)C4CCC(=O)N4)c3)=NO2)CN1C(=O)c1cc([N+](=O)[O-])cc([N+](=O)[O-])c1 (stereo unspecified)	x	5	x	-1	x	x
O=C(CN(c1cccc(Br)c1)S(=O)(=O)c1ccccc1)N/N=C/c1cc([N+](=O)[O-])ccc1O	-9	x	247*	x	15	12
CNc1cc(CSC)nc(SCc2ccc(Cl)cc2Cl)n1	-8	-14	308*	50	15	2
CC(C)Oc1ccccc1C=NNC(=O)C1CCCC1	x	2	x	4	x	x
CCN1CC2C3C(=O)N(Cc4ccccc4)C(=O)C3[C@](CC)(C1=O)N2C(=O)c1ccc(C(F)(F)F)cc1 (stereo partly specified)	x	-1	x	-5	x	x
CC(=NN1CCN(c2ccccc2)CC1)c1ccccc1O	x	2	x	3	x	x
Cc1cc(O)c2c(c1)C(=O)C13C(=C2O)C(=O)[C@H]2[C@@H](O)[C@@H]1[C@H]1[C@H](O)[C@@H]3C(=O)C3=C(O)c4c(O)cc(C)cc4C(=O)C312 (stereo partly specified)	-23	98*	282*	97*	x	x
COc1ccc(CNC(=S)NN=Cc2ccncc2)cc1	x	3	x	-3	x	x
NC1=NCC(Cc2ccc(O)cc2)N1CCC12CC3CC(CC(C3)C1)C2 (stereo unspecified)	x	101*!	x	101*!	x	x
CSc1ccc(S(=O)(=O)NC2CCCCCC2)cc1	-50	4	67*	0	-2	7
CCOc1ccc(CCN2C(=O)C(=O)N(C(CCCN(C)Cc3ccccc3)CNCc3ccccc3)CC2C(C)C)cc1 (stereo unspecified)	x	4	x	-2	x	x
CCNC(=S)N/N=C(\C)c1ccc(N2CCOCC2)cc1	-30	x	5	x	4	3
COc1cc(C=NNC(=S)Nc2cccc(Cl)c2C)ccc1OCC(=O)N1CC(C)OC(C)C1 (stereo unspecified)	x	-2	x	-14	x	x
CN(C)CCn1nnnc1SCC1=C(C(=O)O)N2C(=O)C(NC(=O)Cc3csc(N)n3)C2SC1 (stereo unspecified)	x	100*	x	100*	x	x
Cc1occc(=O)c1OC(=O)Nc1ccc(Cl)c(Cl)c1	-73	99*	3	99*	-2	2
CC(C)(C)N/N=C1\CC(c2ccccc2)Oc2ccccc21 (stereo unspecified)	-66	x	2	x	-7	5
Oc1ccc(-c2nc3ccccc3s2)c(O)c1	-67	17	244*	27	-35	9
Cc1cc(C)cc(OCC(=O)OC/C(O)=C(\C#N)c2nc3ccccc3[nH]2)c1	-11	2	28*	-7	-5	19
COc1ccc(N/N=C(\C#N)C(N)=O)cc1	-21	x	47*	x	1	-9
COc1ccc(Br)c(C(=O)OCC(=O)N2CCC(Cc3ccccc3)CC2)c1	5	-1	27*	0	-1	2
COCc1cc(=O)[nH]c(N=C(N)Nc2ccccc2C)n1	x	5	x	-7	x	x
SMILES	PrP 5UTR inh	Sa RN4220 lethal	PfHsp40 yeast	ugtP null kill	CCHFV vOTU inh	PrPC surface inh
CCNc1ccc2noc3c2c1C(=O)c1ccccc1-3	-20	14	1	-20	16	-105
O=C(O)c1ccccc1NC(=S)NC(=O)c1sc2ccccc2c1Cl	-20	8	0	1	-4	26*
CCOC(=O)C(O)(c1ccc(NC(=S)NC(=O)c2ccc(Cl)cc2Cl)cc1)C(F)(F)F (stereo unspecified)	-3	24	1	84*	1	3
Cc1ccc(C(C)C)c(OCc2ccc(C(=O)NN=Cc3ccc(O)c(O)c3)cc2)c1	x	58	x	100*	x	x
CCCCCC(O)c1cc2ccccc2c(=O)o1 (stereo unspecified)	x	10	x	4	x	x
NC(=NOC(=O)c1ccccc1[N+](=O)[O-])c1cccnc1	x	0	x	1	x	x
O=C(CN1C(=O)COc2ccccc21)N1CCN(c2ccccc2F)CC1	-14	-2	83*	-1	-10	0
CCOC(=O)C1=C(c2ccccc2)c2ccccc2OC1C(=O)OCC (stereo unspecified)	-30	4	0	89*	3	6
COC(=O)C1=C(C(=O)OC)C2Nc3ccccc3[C@@]23CC(C(=O)OC)N(C(=O)COCc2ccccc2)C3=N1 (stereo partly specified)	x	-1	x	-6	x	x
COc1cccc(/C=C2\SC(=S)N(NS(=O)(=O)c3ccccc3)C2=O)c1OC	-13	31	11	17	15	-2
CC(C)CC(COCc1ccc(F)cc1)N1CCN(C(=O)c2cccc(C(F)(F)F)c2)CCC1=O (stereo unspecified)	-17	3	2	-7	26	11
Cn1c(NC(=O)C=Cc2ccccc2)cc(=O)n(C)c1=O	x	5	x	-12	x	x
CCCN(Cc1cc2cccc(C)c2[nH]c1=O)C(=O)c1cccc(OC)c1	-17	1	72*	1	-3	7
NC(=O)C1=CC(c2coc3ccccc3c2=O)CC(OCCCCO)O1 (stereo unspecified)	x	7	x	1	x	x
COc1ccccc1OCC(=O)NN=CC=Cc1ccc([N+](=O)[O-])o1	x	101*	x	100*	x	x
O=C(NN=Cc1ccc[nH]1)c1ccc(O)cc1	x	3	x	5	x	x
Cc1ccc(NC(=O)c2cccc(S(=O)(=O)N(C)C3CCCCC3)c2)nc1	-25	-2	50*	-11	17	0
CC(=NNC(=O)c1nc2ccccn2c1C)c1cc2ccccc2o1	x	7	x	12	x	x
O=C(Nc1ccccc1Cl)ON=C1c2ccccc2-c2ccccc21	-30	-4	88*	95*	x	x
CC(C)N1CCN(c2ccc(OCC3COC(Cn4cncn4)(c4ccc(Cl)cc4Cl)O3)cc2)CC1 (stereo unspecified)	-5	x	226*	x	9	-19
Cc1csc2nc(O)c(C(=O)NC3CCCCCC3)c(=O)n12	-19	1	-1	7	-7	-1
O=C1Nc2ccccc2/C1=C\C(=O)c1ccccc1	-19	98*	2	98*	2	-2
CCCCNc1nc(CC)c2c(c1C#N)CCCC2	-18	0	1	81*	-2	-2
CCCCN(C(=O)CCC(=O)Nc1cc(C)on1)C(C(=O)NC1CCCC1)c1ccc(OCC)cc1 (stereo unspecified)	-20	3	2	4	37*	2
COc1ccccc1NC(=O)CCC(=O)Nc1ccccc1OC	-13	5	-2	9	-10	8
CCOC(=O)C1C2COc3cc(OC)ccc3C2N2C(=O)CN(Cc3ccc(OC)cc3)C(=O)[C@@]12C (stereo partly specified)	x	1	x	3	x	x

Screens from PubChem.
